According to PubChem BioAssay (EPA / NIEHS):
Active and inactive are the calls of the source. The calls were made as follows: active = hit-call score of the fitted dose curve at least 0.9, where 1 is the maximum; inactive = score below 0.9.

Assay: ATG_RORE_CIS: Attagene CIS-FACTORIAL HepG2 Assay for human RAR-related Orphan Receptor Element (RORE) (AID 2282959)
Details: HepG2 Attagene cis-factorial RORE reporter, mRNA; actives raise or lower the signal
Experimental: ATG_CIS is a cell-based, multiplexed-readout assay that uses HepG2, a human liver cell line, with measurements taken at 24 hours after chemical dosing in a 24-well plate.ATG_RORE_CIS is one of 52 assay component(s) measured or calculated from the ATG_CIS assay. It is designed to make measurements of mRNA induction, a form of inducible reporter, as detected with fluorescence intensity signals by Reverse transcription polymerase chain reaction (RT-PCR) and Capillary electrophoresis technology.Data from the assay component ATG_RORE_CIS was analyzed into 1 assay endpoint. This assay endpoint, ATG_RORE_CIS, was analyzed with bidirectional fitting relative to DMSO as the negative control and baseline of activity. Using a type of inducible reporter, measures of mRNA for gain or loss-of-signal activity can be used to understand the reporter gene at the transcription factor-level as they relate to the gene RORA and RORB and RORC. Furthermore, this assay endpoint can be referred to as a primary readout, because this assay has produced multiple assay endpoints where this one serves a reporter gene function. To generalize the intended target to other relatable targets, this assay endpoint is annotated to the nuclear receptor intended target family, where the subfamily is orphan.
Human liver HepG2 cells are transiently transfected with multiple reporter transcription units (MRTUs) in 6-well plates using FuGene 6 reagent (Roche; 3 ml FuGene/1 mg DNA). The MRTU constructs are regulated by a cis-regulating element (promoter). […] A major difference between the CIS and TRANS system is that in CIS activities of endogenous TFs are measured, whereas the TRANS assay evaluates changes in activities of exogenous, chimeric NR-Gal4 proteins. […] At the end of 24 hour incubation, total RNA was isolated using TriZol reagent (Invitrogen). The isolated RNA is then reverse-transcribed using oligo(dT) primer and Mo-MLV reverse transcriptase (Invitrogen) with DNAse I (Ambion) treatment for 30 min. The one-tenth of the produced cDNA was amplified by PCR using Taq DNA polymerase (Invitrogen) and two reporter sequence-specific primers. The PCR products were fluorescently labeled by primer extension with 6-arboxyfluorescein (6-FAM) 5'-labeled reporter sequence-specific primer (2 min at 95 C, 20 s at 68 C and 10 min at 72 C) and these products were digested with 5U of HpaI (New England Biolabs) for 2h at 37 C. The fragments were purified using Qiaquick PCR columns (Qiagen), analyzed on an ABI 3130xL genetic analyzer (Applied Biosystems) with peak positions identified by using a set of X-rhodamine (ROX)-labeled MapMarker1000 molecular weight standards (BioVentures). The raw capillary electrophoresis data was processed using Attagraph software (Attagene).

| SMILES | outcome | AC50 |
| --- | --- | --- |
| Cc1ccc(C)o1 | inactive |  |
| CCCCC(CC)COC(=O)c1ccc(O)cc1 (stereo not given) | inactive |  |
| CC(=O)OCCCc1ccccc1 | inactive |  |
| CCCCCc1ccco1 | inactive |  |
| Nc1ccccc1[N+](=O)[O-] | inactive |  |
| COC(=O)c1cccnc1 | inactive |  |
| Nc1ccc(NCCO)c([N+](=O)[O-])c1 | inactive |  |
| O=c1c(O)c(-c2ccc(O)cc2)oc2cc(O)cc(O)c12 | inactive |  |
| CCCC(=O)C(CC)Sc1ccoc1C (stereo not given) | inactive |  |
| CCCCCCCCCCCCN1CCCCCC1=O | inactive |  |
| CC1=CC[C@@]23C[C@@H]1C(C)(C)[C@@H]2CC[C@H]3C | inactive |  |
| Nc1ccc(N)c2c1C(=O)c1ccccc1C2=O | inactive |  |
| Nc1ccn([C@H]2CS[C@@H](CO)O2)c(=O)n1 | inactive |  |
| CCCCCCCC(=O)OCC(O)CO (stereo not given) | inactive |  |
| C=C(C)C(=O)OCCOCCOCCOC(=O)C(=C)C | inactive |  |
| CCCCCCCCCC(C)C=O (stereo not given) | inactive |  |
| CN1CCOCC1 | inactive |  |
| CCOC(=O)C1OC1c1ccccc1 (stereo not given) | inactive |  |
| CCCC(C)=O | inactive |  |
| CC(=O)O[C@@H]1CC2CCC1(C)C2(C)C (stereo not given in full) | inactive |  |

| SMILES | outcome | AC50 |
| --- | --- | --- |
| CCc1cc(C(C)(C)C)c(O)c(C(C)(C)C)c1 | inactive |  |
| CCC(=O)O[C@@H]1C[C@H]2CC[C@]1(C)C2(C)C | inactive |  |
| Cc1cc(CCC(=O)OCCOCCOCCOC(=O)CCc2cc(C)c(O)c(C(C)(C)C)c2)cc(C(C)(C)C)c1O | inactive |  |
| Cc1cc(S(=O)(=O)O)ccc1N=Nc1c(O)ccc2ccccc12 |  | 4.16 µM (active) |
| CC1(C)COCN1 | inactive |  |
| CC(C)c1ccccc1O | inactive |  |
| CCOc1ccccc1O | inactive |  |
| CC(=O)c1c(C)c([N+](=O)[O-])c(C(C)(C)C)c([N+](=O)[O-])c1C | inactive |  |
| ClC(c1ccccc1)(c1ccccc1)c1ccccc1 | inactive |  |
| OCc1cccc(Oc2ccccc2)c1 | inactive |  |
| OCC(O)c1ccccc1 (stereo not given) | inactive |  |
| c1ccc(Oc2ccccc2)cc1 | inactive |  |
| CN(c1nccc(=O)[nH]1)C1CCN(c2nc3ccccc3n2Cc2ccc(F)cc2)CC1 | inactive |  |
| CS(=O)(=O)c1ccc(C2=C(c3ccccc3)C(=O)OC2)cc1 | inactive |  |
| CCN(CCN)c1cccc(C)c1 | inactive |  |
| CCCCCCCCCCCCCCCC(=O)OC/C=C(C)/C=C/C=C(C)/C=C/C1=C(C)CCCC1(C)C | inactive |  |
| NC1CCCCC1N (stereo not given) | inactive |  |
| OCCOCCN1CCN(C2=Nc3ccccc3Sc3ccccc32)CC1 | inactive |  |
| CCCC(O)C(O)CO (stereo not given) | inactive |  |
| CCCCCCC(C)Nc1ccc(Nc2ccccc2)cc1 (stereo not given) | inactive |  |
